Most compounds without a hit are left out; they make up all but 12% or so of the library.
PLK1 PBD inh: PLK1 (human) polo-box domain binding inhibition | Potency, µM, for the others: max response, negative = inhibition, usual class: inhibitors | AID 720504 | 360,000 tested, 2.8% active | P53350 | Plk1 PBD binding of FITC phosphopeptide, fluorescence polarization; note: potency is the fitted concentration of half-maximal effect; series mostly up to about 57 µM; % is set by controls: 0 for no effect and ±100 for the full control effect; nearly all actives have a fitted effect of over 65% in size
HP1b chromo inh: HP1-beta chromodomain-methylated histone interaction inhibition. 390,000 tested, 0.56% active. AID 540317. P83916. AlphaScreen HP1-beta / biotin-H3K9me3 peptide binding. Potency, µM (doses to about 114 µM), inactives show at the top dose activity change, negative = inhibition, usual class: inhibitors; note: potency is the fitted concentration of half-maximal effect; nearly all actives have a fitted effect of over 70% in size
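AlphaScreen: HP1-beta (50 nM) preformed 30 min with biotin-H3(1-18)K9me3 peptide (50 nM) in PBS pH 7.4, 0.01% Tween-20. Compound added for 30 min at RT, then streptavidin donor/nickel chelate acceptor beads (10 ug/mL) for 30 min.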
G9a block: inhibitors of human histone lysine methyltransferase G9a | 350,000 tested, 8.8% active | AID 504332 | G9a H3K9 monomethylation, AlphaScreen, 2 h | Potency, µM (titrated, usually from 102 µM), for inactives: top-dose activity, negative = inhibition, usual class: inhibitors | Q96KQ7; note: potency is the fitted concentration of half-maximal effect; % is set by controls: 0 for no effect and ±100 for the full control effect; nearly all actives have a fitted effect of over 75% in size
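Quantitative HTS format: methyltransferase activity on a biotin-tagged H3K9 peptide is measured by AlphaScreen, using a rabbit anti-monomethyl-H3K9 antibody with streptavidin donor and anti-IgG acceptor beads. Final levels are 20 nM enzyme, 500 nM peptide, 20 uM SAM; 2 h RT.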
BAZ2B block: blocks human BAZ2B; AID 504333; Q9UIF8; Potency, µM (highest dose often 114 µM), for the others: at the highest dose activity change, negative = inhibition, most hits filed as inhibitors; 360,000 tested, 4.4% active; AlphaScreen BAZ2B-H3K14Ac peptide displacement; note: potency is the fitted concentration of half-maximal effect; % is set by controls: 0 for no effect and ±100 for the full control effect; nearly all actives have a fitted effect of over 60% in size
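AlphaScreen displacement of biotin-H3(5-23)K14Ac peptide (50 nM final) from BAZ2B (50 nM final) in PBS pH 7.4, 0.01% Tween-20; complex preformed 30 min RT, then compounds (top 110 uM) 30 min RT, beads 20 min dark.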
PI5P4Ka inh: blocks human PI5P4K alpha kinase activity; P48426; max response, %; 330,000 tested, 1.2% active; AID 652105; PI5P4Kalpha enzyme, ADP-Glo luminescence, 60 min; active compounds read low; active = max response of -50% or lower; inconclusive = between -30% and -50%; inactive = -30% or higher; note: value at the top dose of about 77 µM; % is set by controls: 0 for no effect and ±100 for the full control effect
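Reactions run in 0.038 M HEPES pH 7.4, 0.28 mM EGTA, 0.1% CHAPS and 5% DMSO, with PI5P4Kalpha, substrate, compound and 5 microM ATP final, one hour at room temperature. Readout is ADP-Glo luminescence.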
JMJD2A Tudor inh: blocks the human JMJD2A Tudor domain. 390,000 tested, 4.4% active. AlphaScreen JMJD2A-Tudor / H3K4me3 peptide binding. AID 504339. O75164. Potency, µM (highest dose often 114 µM), inactives show at the top dose activity change, negative = inhibition, actives largely listed as inhibitors; note: potency is the fitted concentration of half-maximal effect; % is set by controls: 0 for no effect and ±100 for the full control effect; nearly all actives have a fitted effect of over 50% in size
Active calls of the source: *; ? = inconclusive; nt = not tested or not shown; [ ] = dose if it differs, or a comment. Unless noted, calls come from the whole dose curve; as a rule, active = well fitted curve in the direction sought with a large enough effect; inconclusive = small, poorly fitted or top-dose-only effect, or another doubt; inactive = no such curve, though single readings can be large; an effect the other way counts as inactive or inconclusive.

SMILES	PLK1 PBD inh	HP1b chromo inh	G9a block	BAZ2B block	PI5P4Ka inh	JMJD2A Tudor inh
O=C(CSc1nc2c(cnn2-c2ccc(F)cc2)c(=O)[nH]1)Nc1ccc(Br)cc1	nt	10%	-28%[59 µM]	-16%	nt	?
CCOc1ccc2c(c1)C(C)=CC(C)(C)N2C(=O)Nc1ccccc1	-9%	?	50µM*	50µM*	2	56µM*
N#Cc1c(NC(=O)c2ccccc2Cl)n(Cc2ccccc2)c2nc3ccccc3nc12	15µM*	89%	?	12%	-11	16%
COc1cc(C2C(C(=O)OC(C)C)=C(C)N=C3SCCC(=O)N32)ccc1OCc1ccccc1 (stereo not drawn)	nt	23%	-47%[59 µM]	?	nt	-27%
Cc1cccc(N(CC(O)Cn2c3ccccc3c3ccccc32)S(=O)(=O)c2ccc(F)cc2)c1 (stereo not drawn)	nt	23%	-10%[59 µM]	-11%	nt	-12%
S=c1[nH]nc(CCc2ccc(Cl)cc2)o1	-14%	67%	7.1µM*	-5%	?	-14%
CC(=O)Nc1cccc(NC(=O)CSc2nnc(Cc3cccn3C)n2CCc2ccccc2)c1	-9%	1%	50µM*	-37%	nt	-16%
Cc1ccc(/C=N/n2c(-c3cccnc3)n[nH]c2=S)o1	6%	40%	28µM*	?	-4	5µM*
COc1ccc(OCC(=O)N(Cc2ccco2)C2CCS(=O)(=O)C2)cc1 (stereo not drawn)	-16%	23%	23%	-6%	0	-15%
CCN1CCN(C(=O)NCc2ccccc2)CC1	5%	?	22µM*	-3%	12	1.6µM*
COc1ccc(S(=O)(=O)N2CCOCC2)cc1NC(=O)c1ccc(SC)cc1OC	2%	nt	nt	nt	-18	nt
O=C(NCC1CCCO1)C(=O)N/N=C/c1ccc(OCc2ccccc2Cl)cc1 (stereo not drawn)	?	3%	nt	nt	2	45µM*
CCc1cc(-c2n[nH]c(=S)n2C(C)c2ccccc2)cs1 (stereo not drawn)	-12%	20%	10µM*	6%	nt	-35%
C=CCn1c(-c2cc(OC)c(OC)c(OC)c2)n[nH]c1=S	-4%	11%	?	-4%	nt	6.3µM*
CC1=C(c2ccc(Cl)cc2)S(=O)(=O)N=C1N1CCN(c2cccc(C(F)(F)F)c2)CC1	nt	24%	-35%[59 µM]	-13%	nt	-16%
COc1cc2c(cc1OC)C1(CCCC1)CNC2c1ccc([N+](=O)[O-])cc1 (stereo not drawn)	1%	-5%	35µM*	?	5	-27%
O=c1[nH]c(SCc2ccc(Cl)cc2)nc2ccsc12	-14%	24%	-13%	-2%	0	-9%
CC(C)Cn1c(-c2ccco2)n[nH]c1=S	-11%	-8%	7.1µM*	?	nt	4µM*
Cc1cccc(C)c1NC(=S)Nc1c(C)n(C)n(-c2ccccc2)c1=O	-12%	34%	0.79µM*	-7%	4	-19%
CCCCn1c(-c2c(Cl)c(C)nn2C)n[nH]c1=S	?	-15%	8.9µM*	-22%	-5	13µM*
CN(C)CCCNc1nc2sc3c(c2c(=O)n1CCc1ccccc1)CCCCC3	-7%	?	45µM*	?	10	?
CCN1CCN(Cc2cccc(Oc3ccc(Cl)cc3)c2)CC1	-6%	12%	?	79µM*	nt	-31%
Cc1cc(N2CCN(C)CC2)nc2ccc(NC(=O)Nc3cccc(Cl)c3)cc12	nt	11%	?	-5%[57.1 µM]	nt	-19%
CCOC(=O)C1CCN(C(=O)c2cccc(NS(=O)(=O)c3ccc(F)c(F)c3)c2)CC1	-27%	22%	50µM*	-20%	-5	-13%
COc1ccc(NC2CCCN(Cc3cccc4cnccc34)C2)cc1OC (stereo not drawn)	-25%	-2%	?	?	1	?
SMILES	PLK1 PBD inh	HP1b chromo inh	G9a block	BAZ2B block	PI5P4Ka inh	JMJD2A Tudor inh
Cc1cc(C)n2nc(SCC(=O)c3cc(C)n(-c4cc(C)on4)c3C)nc2n1	-6%	4%	50µM*	?	nt	-15%
COc1cc2cc(C(=O)O)[nH]c2c(OC)c1OC	-9%	29%	-12%[59 µM]	?	nt	-12%
C=CCn1c(=O)c(CCC(=O)Nc2ccc(N3CCOCC3)cc2)nc2cc(C(F)(F)F)ccc21	21µM*	-21%	nt	-8%	-53*	35µM*
O=C1CCc2cc(NS(=O)(=O)c3ccc([N+](=O)[O-])cc3)cc3c2N1CCC3	-6%	15%	35µM*	-31%	-3	-12%
CCOC(=O)N1CCN(Cc2nc3cc(NC(=O)CC(C)C)ccc3n2CC)CC1	-5%	42%	-8%	5%	-9	3%
COc1ccc(NC(=O)c2ccc(-c3ccc([N+](=O)[O-])cc3)o2)cc1	-4%	18%	?	-1%	-1	-10%
C#CCOCCOCCOCCNc1nc(N2CCN(C(=O)[C@H](CCCN=C(N)N)n3cc(C(N)[C@@H](C)CC)nn3)CC2)nc(N2CCN(C(=O)[C@H](CCCCN)n3cc([C@@H](N)[C@H](C)CC)nn3)CC2)n1 (stereo partly drawn)	-3%	35%	nt	nt	-2	-30%
COc1ccccc1NCCC(=O)OCC(=O)NC1CC1	-1%	36%	27%[59 µM]	-7%	1	-6%
C=CCn1c(-c2cccc(OC)c2)nc2nc3ccccc3nc21	-9%	12%	-7%[59 µM]	10%	0	1%
COc1ccc(S(=O)(=O)NCC2(N3CCOCC3)CCCCC2)cc1OC	-1%	22%	-7%	6%	-3	-1%
CC(C)CC(CSc1ccc(Br)cc1)N1CCN(C)CCC1=O (stereo not drawn)	nt	33%	nt	nt	nt	-19%
CC(C)(C)C(=O)Nc1ccc(Sc2ccc([N+](=O)[O-])cc2)cc1	-10%	6%	-18%[59 µM]	-9%	16	-19%
CC(C)CC(N)c1csc(Nc2ncccn2)n1 (stereo not drawn)	-5%	nt	nt	nt	-11	nt
COc1ccc(-c2cc(=O)oc3cc(OC(C)C(=O)NC4CC4)ccc23)cc1 (stereo not drawn)	-1%	21%	-4%	-9%[57.1 µM]	0	-22%
CCc1ccc(CNc2ccc(N3CCN(C(C)=O)CC3)cc2)cc1	-11%	-48%	?	40µM*	-2	?
COc1cc(/C=N/c2oc(C)c(C)c2C#N)cc(Br)c1O	17%	-18%	10µM*	?	-21	?

Screening results: PubChem BioAssay, National Center for Advancing Translational Sciences (NCATS)
